How the values were obtained:
Assay in all cases: PBM binding z-score (relative to random genomic background probes); higher = stronger binding; sequences stand for … in GC…GCGATTGACAGCGTAGAATGAAGG
[1] = system: RARb homodimer (NR concentration 270 nM)
Summary of the method: (§1)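 Probes were double-stranded and carried 34-nt variable regions with direct-repeat seeds, single-nucleotide variants, half-site ablations and random human genomic background sequences, printed on custom Agilent 4×180K protein-binding microarrays. Arrays were incubated 1 h with ligand-free nuclear receptor dimers in PBS pH 7.4, 2% milk, 0.02% Triton X-100, 1 mM DTT, 0.2 mg/mL BSA and 0.4 mg/ml salmon testes DNA. Antibodies against each partner (one per run) detected binding, and scanned fluorescence was regression-normalized. Binding z-scores use the random background probes as reference.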

[2] = system: RARg:RXRa (NR concentration 270 nM, RXRa partner concentration 90 nM)
Summary of the method: as §1

[3] = system: RARg homodimer (NR concentration 270 nM)
Summary of the method: as §1

[4] = system: RXRa DBDmut IVT, anti-RXR (DBD mutation: RXRa K156A/R161A, NR concentration 90 nM)
Summary of the method: as §1

[5] = system: RXRa homodimer (NR concentration 180 nM)
Summary of the method: as §1

[6] = system: THRa:RXRa (NR concentration 90 nM, RXRa partner concentration 90 nM)
Summary of the method: as §1

[7] = system: THRa homodimer (NR concentration 90 nM)
Summary of the method: as §1

[8] = system: VDR homodimer (NR concentration 270 nM)
Summary of the method: as §1

Sequence	PBM binding z-score [1]	PBM binding z-score [2]	PBM binding z-score [3]	PBM binding z-score [4]	PBM binding z-score [5]	PBM binding z-score [6]	PBM binding z-score [7]	PBM binding z-score [8]
ATCCAAAGGTCGAGGTGAGTATAGAGAAAGGGAA	3.21	4.69	4.83	1.19	5.1	3.07	1.07	1.09
CCGACTTGGGCAAAGGTTACCATACTCAGTACGA	1.87	2.04	1.01	0.535	2.45	1.39	-0.0972	0.0256
ATCTCTAGGTTAAAGTTCAGTGAATCCCGAGGAT	2.94	3.52	3.27	1.18	4.46	2.3	0.775	3.12
CGAATTAGGTCAAAGGACAGTGAAAGGCGACGTA	3.18	4.17	4.47	1.73	3.37	3.09	1.4	0.401
CCTTACGGGTCACTGACAGCTTATAGCATTTGGA	2.97	4.67	4.43	2.04	4.76	2.32	0.275	0.89
TAGCCTAGGTCCTTCAGGGGCCAGTATAGAAAGC	0.357	0.825	0.108	-1.03	-0.259	0.402	-0.799	-0.422
CCTTACGGGTCTCTCCAGGTTATAGCATCGGAGT	0.324	0.139	0.231	-0.347	0.0573	3.09	0.346	0.105
ATCTCTAGGTAAAGTTCAGCGAAAGATCGATAGA	2.94	2.55	2.95	1.25	1.9	1.41	0.214	1.66
TCGAGTAGGTTACGGGGGCATTCCGGGATGAAGA	2.02	3.36	2.56	1.49	2.87	3.7	0.954	2.67
GGTACGAGGGCAAAGTTGATAGCATCTGTCGACG	1.13	2.05	1.83	2.49	1.7	1.33	-0.0946	1.48
CCTCCAAGGTCATAGGAGGTCAGTGAAGACAGAT	5.33	6.72	7.01	3.01	6.79	5.36	3.1	4.12
CGCCCAAGGTCAGCAGGTCAGTGAAAGCGACGTG	4.99	6.47	6.63	2.48	5.3	3.63	2.02	1.38
CCCGCTAGGTCATGGTCAGCTAATCTACAGTATG	3.38	4	4.55	1.57	3.06	3.21	1.91	0.379
ATGTGTAGGTTACATCCGGGTCATTCAGGCTATG	3.32	3.75	2.19	0.811	2.95	3.94	2.75	3.1
GATACAGGGGCAAGGCCAGAGTACGCGTATTGAT	1.19	0.895	1.33	0.352	0.544	0.311	-0.32	0.636
GATACAGGGTCAAGGCCAGAGTACGCGTATTGAT	3.46	5.41	4.92	2.66	5.69	3.52	1.35	2.91
GGAACTAGGGCAAAGTTGATAGCATCTGTCGACG	0.866	1.07	1.15	0.644	0.592	0.234	-0.621	-0.235
ATCGAACGGTCGAGGTGAGTATAGAGAAAGGGAA	0.591	0.56	1.16	-0.533	0.211	1.06	0.0248	-0.386
ATATGTAGGTTAGGGTCACTCAGAAAGTAGGGAA	3.57	3.98	3.56	1.74	5.09	4.21	3.46	2.6

Sequence	PBM binding z-score [1]	PBM binding z-score [2]	PBM binding z-score [3]	PBM binding z-score [4]	PBM binding z-score [5]	PBM binding z-score [6]	PBM binding z-score [7]	PBM binding z-score [8]
TTACCAAGGTAAAAGGTCGTTGATGCACGCCTTG	2.14	2.79	1.22	0.317	3.68	2.63	0.000698	1.44
CCTACTGGGCCACGAAAGGTAATTGATTCAGTGA	0.322	0.0783	0.352	-0.464	-0.00441	1.11	-0.00813	-0.234
CGAACTAGGTCAAAGGACAGTGCAAGGCGACGTA	3.1	3.95	4.42	1.15	3.24	2.57	0.81	0.767
TCATATAGGTAATCAGGTGAAAGTCCGTAAGTTA	0.773	0.361	0.3	1.52	0.885	1.82	1.51	0.521
CCATGTAGGTTAAGGGGGTCATTCAGTTTGAAAG	4.05	5.03	3.85	2.37	5.74	3.87	2.67	6.01
CTATGTAGGATAAGGGGGTCATTCAGTTTGAAAG	3.71	4.18	2.98	2.23	5.45	3.75	1.96	6.25
CCGAGTTGGTTACGAGGGGGCATTCAGTGCGAAT	1.81	1.91	1.44	2.58	1.02	2.46	0.911	4.2
ATATGTAGGTTACGGTCATTCAGAAAGTAGGGAA	2.42	2.34	2.47	0.852	1.64	2.08	0.831	0.93
CAAACTAGGTCACAGAGGTCGAAGTCCGTGCGTA	4.46	5.11	5.68	2.1	4.51	4.03	2	3.88
CGAACTAGGTCACCAGGACATTGAAGAGGTTGGA	3.54	4.42	5.21	1.95	3.45	3.48	2.06	1.1
CTATGTAGGTTAAGGCGGTCATTCAGTTTGAAAG	1.65	1.31	1.44	0.518	0.704	0.878	-0.0284	0.465
AATACAGGGTCACTTGGCCAGAGTAGGTACGAAT	3.25	5.22	5.19	3.11	5.25	3.37	1.15	2.85
CGGAGTAGGTTACGAGGGGGCATTCAGTGCGAAT	2.45	3.35	2.86	2.04	2.09	3.8	0.507	3.73
CAAACTAGGTCAAGAGGTCAAAGGCCGCTTCCCG	5.53	8.17	7.84	2.67	7.98	4.21	2.35	4.46
CTATGTAGGTTAAAGGGGTCATTCAGTTTGAAAG	4.23	5.28	4.06	2.87	6.56	3.91	1.29	6.99
TCGAGTAGGTTACAGGGGCATTCAGGGATGAAGA	1.64	1.1	0.679	0.69	1.29	2.65	0.735	1.42
ATATGTAGGTTAGGGTCATTCAAAAAGTAGGGAA	3.59	4.25	3.19	2.67	5.4	4.28	3.27	3.17
CCGAGTAGGTTACGAGGGGGCATGCAGTGCGAAT	2.07	3.17	2.67	1.12	2.12	3.73	0.433	2.6
ATCGAAAGGTCGAAGGTGAGTCTACCCACCCGAA	2.48	4.41	3.67	0.805	5.11	2.24	-0.0307	0.891

Sequence	PBM binding z-score [1]	PBM binding z-score [2]	PBM binding z-score [3]	PBM binding z-score [4]	PBM binding z-score [5]	PBM binding z-score [6]	PBM binding z-score [7]	PBM binding z-score [8]
TCGAGTAGGTTACGGGGGCATTGAGGGATGAAGA	2.27	3.47	2.72	1.71	2.66	2.97	1.39	3.13
ACTAGTTGGTAAGCTGAGGTCACACACAATTCGG	4.01	3.45	2.93	1.25	3.57	4.52	5.19	3.29
CCGAGTAGGTTACGAGGGAGCATTCAGTGCGAAT	0.337	0.625	0.53	0.00513	0.6	0.829	-0.661	-0.171
CAAAGTAGGTCAAGGTCAAAGTCGGTTTGTGCCA	5.16	6.15	6.56	3.29	6	4.22	3.66	4.44
CCTACTGGGCCATTCAGAGGTCATTGATCATATG	3.93	4.35	2.99	1.44	3.55	3.14	1.18	3.37
TCGACTAGGTTACGGGGGCATTCAGGGATGAAGA	2.54	3.66	3.14	2.55	2.88	4.1	1.91	3.72
CGAACTAGGTCAAAGAACAGTGAAAGGCGACGTA	2.03	3.41	4.27	1.3	3	2.06	0.033	0.121
TCGAGTAGGTTACGGTGGCATTCAGGGATGAAGA	0.0468	0.487	0.23	-0.239	0.829	0.835	-0.365	-0.35
TAGCCTAGGTCAGATCGGGGCAGTATACGCTATA	2.27	2.87	3.83	-0.173	1.6	4.07	0.0921	0.0728
CGAACTAGGTCACCAGGACCGTGAAGAGGTTGGA	3.25	4.44	5.18	1.08	3.5	2.89	1.07	0.39
ATATGTAGGGTAGGGTCATTCAGAAAGTAGGGAA	3.53	3.55	2.77	2.93	4.34	4.11	3.7	4.73
ATATGTATGTTAGGGTCATTCAGAAAGTAGGGAA	3.03	3.74	2.71	2.73	4.9	4.06	3.17	3.27
CTCGAAAGGTCGGTTGAGGTGAGTAAACGGATAA	2.42	2.86	2.8	0.85	2.46	4.97	1.19	0.238
CGAACTAGGTCAATGGACAGTGAAAGGCGACGTA	2.45	3.17	4.17	1.14	2.14	1.93	-0.00999	0.0508
TCGAGTAGGTTACGGGGGAATTCAGGGATGAAGA	1.1	1.42	1.05	0.995	1.37	1.93	0.716	0.477
CGCACTAGGTCACCAGGACAGTGAAGAGGTTGGA	3.34	4.53	5.06	1.09	3.23	3.34	2.35	1.14
CCGAGTAGGCTACGAGGGGGCATTCAGTGCGAAT	0.928	1.09	0.795	0.409	0.458	1.79	-0.405	2.19
CGAACTATGTCACCAGGACAGTGAAGAGGTTGGA	0.797	0.591	0.719	-0.0649	0.602	1.66	0.878	0.455

Reference: the supplement of paper PMC6555819
